Values joined by “and” are separate entries in the source; they are usually repeats but may differ in a detail not shown here. Equal values may be shown once. Inconclusive results are not listed. A call without a number means that no potency is given here. The source holds several records for some structures; these can differ, active in one and inactive in another. Active and inactive are the calls of the source. The call rests on the fitted dose curve; in most records, active means well fitted curve in the direction sought with a large enough effect in the repeat runs; inconclusive means weak or mixed curves; inactive means no such curve, though single readings can be large; an effect the other way counts as inactive or inconclusive.
Potency means the concentration at half of the fitted maximal effect.

One assay can be described thus: A CellTox Green Cytotoxicity Assay to monitor cytotoxicity in HEK293 cells - 16 hour (AID 1224888). Further: nearly all actives have a fitted effect of over 35% in size. As to conditions: CellTox Green fluorescence; series mostly up to 76.8 µM. The essentials: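 Seeding of HEK293 cells together with cytotoxicity dye preceded a 5 h incubation at 37 C/5% CO2. Test compounds in DMSO were then added and fluorescence monitored across 40 h.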
As to `O=C(O)CCl`, the Potency result was “inactive”.

For the compound `C=CCOC(Cn1ccnc1)c1ccc(Cl)cc1Cl` (stereo unspecified), the Potency result was “inactive”.

On to `CC(=O)O`, for which the Potency entry was “inactive”.

In the case of `CCC[N+]1(C)CCCC1`, the Potency entry was “inactive”.

For the compound `CCCCCC[n+]1ccccc1`, the Potency entry was “inactive”.

As for `CCCC[N+]1(C)CCCCC1`, the Potency result is “inactive”.

For `COCC(=O)N(c1c(C)cccc1C)C(C)C(=O)OC` (stereo unspecified), the Potency entry was “inactive”.

For the compound `Nc1ccccc1`, the Potency entry was “inactive”.

Turning to `O=S(=O)(O)O`, the Potency result is “inactive”.

As to `C1CCC(NC2CCCCC2)CC1`, the Potency result was “inactive”.

With `CCCn1cc[n+](C)c1`, the Potency result is “inactive”.

For `O=C(O)C(Cl)(Cl)Cl`, the Potency entry is “inactive”.

With `COP(=O)(OC)C(O)C(Cl)(Cl)Cl` (stereo unspecified), the Potency result was “inactive”.

For the compound `CN(C)[C@@H]1C(=O)C(C(N)=O)=C(O)[C@@]2(O)C(=O)C3=C(O)c4c(O)cccc4[C@@](C)(O)[C@H]3[C@H](O)[C@@H]12`, the Potency result is “inactive”.

Turning to `O=C(O)C(Cl)Cl`, the Potency result was “inactive”.

With `CCOP(=S)(OCC)Oc1ccc2c(C)c(Cl)c(=O)oc2c1`, the Potency entry is “inactive”.

For `CC[n+]1ccccc1`, the Potency entry is “inactive”.

On to `COP(=O)(OC)OC=C(Cl)Cl`, for which the Potency result is “inactive”.

As for `CCCCn1cc[n+](C)c1C`, the Potency result was “inactive”.

Consider `CC(=O)[O][Hg][c]1ccccc1`, for which the Potency is 1900 nM (active).

`CCCCCCCCCCn1cc[n+](C)c1`: the Potency entry is “inactive”.

`O=C(O)COc1ccc(Cl)cc1Cl`: the Potency result was “inactive”.

Turning to `CC[N+](CC)(CC)CC`, the Potency result was “inactive”.

With `CCCCn1cc[n+](C)c1`, the Potency result was “inactive”.

On to `C[C@]12CCC(=O)C=C1CC[C@@H]1[C@@H]2CC[C@]2(C)C(=O)CC[C@@H]12`, for which the Potency entry was “inactive”.

`Cc1cc(Cl)ccc1OCC(=O)O`: the Potency result is “inactive”.

`O=c1[nH]c(=O)n(Cl)c(=O)n1Cl`: the Potency entry was “inactive”.

For `CCn1cc[n+](C)c1C`, the Potency result was “inactive”.

With `O=P1(N(CCCl)CCCl)NCCCO1` (stereo unspecified), the Potency result is “inactive”.

Take `OCCOc1ccccc1`: the Potency entry is “inactive”.

`CCNc1nc(Cl)nc(NCC)n1`: the Potency result was “inactive”.

With `CC(Cl)(Cl)C(=O)O`, the Potency entry is “inactive”.

A further assay in a line: qHTS RealTime-Glo MT Cell Viability Assay in HepG2 cells - 0 hour (AID 1224889). Further: nearly all actives have a fitted effect of over 50% in size. Conditions: RealTime-Glo luminescence; series mostly up to 76.8 µM. In outline:
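Viability was tracked continuously by NanoLuc luminescence from prosubstrate reduced by living HepG2 cells, at successive time points over 40 h of compound exposure. Cells with reagent were preincubated 5 h at 37 °C before compound addition.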
(In general: In qHTS, concentration-response curves come from the screen itself.)
On to `O=C(O)CCl`, for which the Potency entry is “inactive”.

Take `C=CCOC(Cn1ccnc1)c1ccc(Cl)cc1Cl` (stereo unspecified): the Potency result is “inactive”.

Consider `CC(=O)O`, for which the Potency result is “inactive”.

Consider `CCC[N+]1(C)CCCC1`, for which the Potency entry is “inactive”.

As for `CCCCCC[n+]1ccccc1`, the Potency result was “inactive”.

In the case of `CCCC[N+]1(C)CCCCC1`, the Potency entry was “inactive”.

Regarding `COCC(=O)N(c1c(C)cccc1C)C(C)C(=O)OC` (stereo unspecified), the Potency result was “inactive”.

With `Nc1ccccc1`, the Potency result was “inactive”.

`O=S(=O)(O)O`: the Potency entry was “inactive”.

Take `C1CCC(NC2CCCCC2)CC1`: the Potency entry was “inactive”.

As to `CCCn1cc[n+](C)c1`, the Potency result is “inactive”.

`O=C(O)C(Cl)(Cl)Cl`: the Potency entry is “inactive”.

For `COP(=O)(OC)C(O)C(Cl)(Cl)Cl` (stereo unspecified), the Potency result was “inactive”.

As for `CN(C)[C@@H]1C(=O)C(C(N)=O)=C(O)[C@@]2(O)C(=O)C3=C(O)c4c(O)cccc4[C@@](C)(O)[C@H]3[C@H](O)[C@@H]12`, the Potency result is “inactive”.

On to `O=C(O)C(Cl)Cl`, for which the Potency result is “inactive”.

For `CCOP(=S)(OCC)Oc1ccc2c(C)c(Cl)c(=O)oc2c1`, the Potency result was “inactive”.

Regarding `CC[n+]1ccccc1`, the Potency result was “inactive”.

Regarding `COP(=O)(OC)OC=C(Cl)Cl`, the Potency result was “inactive”.

In the case of `CCCCn1cc[n+](C)c1C`, the Potency result was “inactive”.

As for `CC(=O)[O][Hg][c]1ccccc1`, the Potency result was “inactive”.

For the compound `CCCCCCCCCCn1cc[n+](C)c1`, the Potency result is “inactive”.

Regarding `O=C(O)COc1ccc(Cl)cc1Cl`, the Potency result was “inactive”.

For the compound `CC[N+](CC)(CC)CC`, the Potency result was “inactive”.

`CCCCn1cc[n+](C)c1`: the Potency result was “inactive”.

Turning to `C[C@]12CCC(=O)C=C1CC[C@@H]1[C@@H]2CC[C@]2(C)C(=O)CC[C@@H]12`, the Potency is 34.1 µM (active) and 21.9 µM (active) and inactive.

`Cc1cc(Cl)ccc1OCC(=O)O`: the Potency entry was “inactive”.

As to `O=c1[nH]c(=O)n(Cl)c(=O)n1Cl`, the Potency result is “inactive”.

For `CCn1cc[n+](C)c1C`, the Potency result was “inactive”.

As to `O=P1(N(CCCl)CCCl)NCCCO1` (stereo unspecified), the Potency result was “inactive”.

In the case of `OCCOc1ccccc1`, the Potency entry is “inactive”.

With `CCNc1nc(Cl)nc(NCC)n1`, the Potency entry is “inactive”.

`CC(Cl)(Cl)C(=O)O`: the Potency result is “inactive”.

The nature of the next assay: A CellTox Green Cytotoxicity Assay to monitor cytotoxicity in HepG2 cells - 8 hour (AID 1224890). Further: nearly all actives have a fitted effect of over 45% in size. Conditions: CellTox Green fluorescence; series mostly up to 76.8 µM. The essentials:
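Nonlytic assay: viable cells exclude the dye, so fluorescence scales with cell death. HepG2 at 600 cells/well, compounds added after 5 h, signal read across 40 h.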
`O=C(O)CCl`: the Potency entry was “inactive”.

Turning to `C=CCOC(Cn1ccnc1)c1ccc(Cl)cc1Cl` (stereo unspecified), the Potency result was “inactive”.

For the compound `CC(=O)O`, the Potency result is “inactive”.

As for `CCC[N+]1(C)CCCC1`, the Potency result is “inactive”.

As to `CCCCCC[n+]1ccccc1`, the Potency entry was “inactive”.

In the case of `CCCC[N+]1(C)CCCCC1`, the Potency result is “inactive”.

`COCC(=O)N(c1c(C)cccc1C)C(C)C(=O)OC` (stereo unspecified): the Potency result is “inactive”.

Regarding `Nc1ccccc1`, the Potency result was “inactive”.

Consider `O=S(=O)(O)O`, for which the Potency entry is “inactive”.

As for `C1CCC(NC2CCCCC2)CC1`, the Potency result is “inactive”.

For the compound `CCCn1cc[n+](C)c1`, the Potency entry is “inactive”.

Take `O=C(O)C(Cl)(Cl)Cl`: the Potency entry is “inactive”.

`COP(=O)(OC)C(O)C(Cl)(Cl)Cl` (stereo unspecified): the Potency result is “inactive”.

On to `CN(C)[C@@H]1C(=O)C(C(N)=O)=C(O)[C@@]2(O)C(=O)C3=C(O)c4c(O)cccc4[C@@](C)(O)[C@H]3[C@H](O)[C@@H]12`, for which the Potency result is “inactive”.

As for `O=C(O)C(Cl)Cl`, the Potency entry was “inactive”.

As to `CCOP(=S)(OCC)Oc1ccc2c(C)c(Cl)c(=O)oc2c1`, the Potency entry is “inactive”.

For `CC[n+]1ccccc1`, the Potency entry was “inactive”.

Turning to `COP(=O)(OC)OC=C(Cl)Cl`, the Potency result was “inactive”.

For `CCCCn1cc[n+](C)c1C`, the Potency entry is “inactive”.

`CC(=O)[O][Hg][c]1ccccc1`: the Potency is 2.73 µM (active) and 2.19 µM (active) and 1.2 µM (active).

As for `CCCCCCCCCCn1cc[n+](C)c1`, the Potency entry is “inactive”.

As for `O=C(O)COc1ccc(Cl)cc1Cl`, the Potency entry is “inactive”.

For `CC[N+](CC)(CC)CC`, the Potency entry is “inactive”.

Consider `CCCCn1cc[n+](C)c1`, for which the Potency entry was “inactive”.

`C[C@]12CCC(=O)C=C1CC[C@@H]1[C@@H]2CC[C@]2(C)C(=O)CC[C@@H]12`: the Potency result is “inactive”.

On to `Cc1cc(Cl)ccc1OCC(=O)O`, for which the Potency entry is “inactive”.

For `O=c1[nH]c(=O)n(Cl)c(=O)n1Cl`, the Potency entry was “inactive”.

`CCn1cc[n+](C)c1C`: the Potency result is “inactive”.

Take `O=P1(N(CCCl)CCCl)NCCCO1` (stereo unspecified): the Potency result is “inactive”.

On to `OCCOc1ccccc1`, for which the Potency entry was “inactive”.

`CCNc1nc(Cl)nc(NCC)n1`: the Potency result is “inactive”.

For `CC(Cl)(Cl)C(=O)O`, the Potency result is “inactive”.
